Measured values from PMC5700166.

biological target: T1, GST-Nv-NF-kB (Ser allele) (Nematostella vectensis, UniProt A7UNT2 2-411); assay: protein-binding microarray (PBM); PBM: ~300 nM protein, 6 mM HEPES pH 7.8, 80 mM KCl, 0.5 mM EDTA, 0.5 mM EGTA, 6% glycerol, 35 ng/ul poly-dIdC, 1% milk, 1 h, room temperature; Ap Aiptasia and Nv Nematostella (sea anemones) / Co Capsaspora / Aq Amphimedon (sponge) / Dm Drosophila / Hu human; RHD is the Rel homology domain; high values mean tight binding; details: dsDNA, one strand shown
T1 sequence: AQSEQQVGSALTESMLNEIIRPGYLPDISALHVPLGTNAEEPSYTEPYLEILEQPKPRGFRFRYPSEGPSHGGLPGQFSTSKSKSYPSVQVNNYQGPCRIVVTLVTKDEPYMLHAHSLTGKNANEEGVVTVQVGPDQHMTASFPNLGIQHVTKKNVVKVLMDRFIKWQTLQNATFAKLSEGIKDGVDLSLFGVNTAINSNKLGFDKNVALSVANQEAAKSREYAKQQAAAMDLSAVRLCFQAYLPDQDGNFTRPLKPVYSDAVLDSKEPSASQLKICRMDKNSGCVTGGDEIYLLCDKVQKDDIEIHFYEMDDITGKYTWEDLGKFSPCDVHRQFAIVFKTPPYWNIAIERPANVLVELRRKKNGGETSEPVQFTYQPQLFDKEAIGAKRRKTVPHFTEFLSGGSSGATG

Row | Sequence | binding signal
1 | CCGATTAACATCAAGAAACCCCCTGATGTTAATCGGGTCTTGATTCGCTTGACGCTGCTG | 9.47 z-score
2 | CCGATTAACATCAAGGGGGAAAATGATGTTAATCGGGTCTTGATTCGCTTGACGCTGCTG | 10.6 z-score
3 | CCGATTAACATCAAGGTATTCCCTGATGTTAATCGGGTCTTGATTCGCTTGACGCTGCTG | 3.75 z-score
4 | CCGATTAACATCAGGGAAACCCCTGATGTTAATCGGGTCTTGATTCGCTTGACGCTGCTG | 9.7 z-score
5 | CCGATTAACATCAGCCCGGGAAATGATGTTAATCGGGTCTTGATTCGCTTGACGCTGCTG | 2.11 z-score
6 | CCGATTAACATCAAACTACCCCCTGATGTTAATCGGGTCTTGATTCGCTTGACGCTGCTG | 4.35 z-score
7 | CCGATTAACATCAAGGGGGTTTATGATGTTAATCGGGTCTTGATTCGCTTGACGCTGCTG | 7.73 z-score
8 | CCGATTAACATCAAAAATCCCCGTGATGTTAATCGGGTCTTGATTCGCTTGACGCTGCTG | 11.1 z-score
9 | CCGATTAACATCAGAAATATCCCTGATGTTAATCGGGTCTTGATTCGCTTGACGCTGCTG | 2.09 z-score
10 | CCGATTAACATCAACGGATTCCCTGATGTTAATCGGGTCTTGATTCGCTTGACGCTGCTG | 3.98 z-score
11 | CCGATTAACATCAGGGGGAATTATGATGTTAATCGGGTCTTGATTCGCTTGACGCTGCTG | 10.6 z-score
12 | CCGATTAACATCAGGGGAACTTATGATGTTAATCGGGTCTTGATTCGCTTGACGCTGCTG | 8.41 z-score
13 | CCGATTAACATCAGGCATCCCCATGATGTTAATCGGGTCTTGATTCGCTTGACGCTGCTG | 3.73 z-score
14 | CCGATTAACATCAGATATTCCCATGATGTTAATCGGGTCTTGATTCGCTTGACGCTGCTG | 3.17 z-score
15 | CCGATTAACATCAAACACCCCCTTGATGTTAATCGGGTCTTGATTCGCTTGACGCTGCTG | 5.61 z-score
16 | CCGATTAACATCAGGGAATTTTATGATGTTAATCGGGTCTTGATTCGCTTGACGCTGCTG | 8.44 z-score
17 | CCGATTAACATCAAAAAATCCCCTGATGTTAATCGGGTCTTGATTCGCTTGACGCTGCTG | 13.6 z-score
18 | CCGATTAACATCAGGACTCCCCATGATGTTAATCGGGTCTTGATTCGCTTGACGCTGCTG | 3.6 z-score
19 | CCGATTAACATCAAAATTCCCGCTGATGTTAATCGGGTCTTGATTCGCTTGACGCTGCTG | 5.62 z-score
20 | CCGATTAACATCAATTTCCCACCTGATGTTAATCGGGTCTTGATTCGCTTGACGCTGCTG | 3.89 z-score

Row | Sequence | binding signal
21 | CCGATTAACATCAAAATTCCCACTGATGTTAATCGGGTCTTGATTCGCTTGACGCTGCTG | 5.15 z-score
22 | CCGATTAACATCACTGAAATCCCTGATGTTAATCGGGTCTTGATTCGCTTGACGCTGCTG | 1.72 z-score
23 | CCGATTAACATCACAGTTTCCCCTGATGTTAATCGGGTCTTGATTCGCTTGACGCTGCTG | 10.3 z-score
24 | CCGATTAACATCAGGGGAATGTATGATGTTAATCGGGTCTTGATTCGCTTGACGCTGCTG | 8.56 z-score
25 | CCGATTAACATCAGGGGGATCCATGATGTTAATCGGGTCTTGATTCGCTTGACGCTGCTG | 6.25 z-score
26 | CCGATTAACATCAAGGGAATGCCTGATGTTAATCGGGTCTTGATTCGCTTGACGCTGCTG | 2.83 z-score
27 | CCGATTAACATCACAAATTCCCCTGATGTTAATCGGGTCTTGATTCGCTTGACGCTGCTG | 12.6 z-score
28 | CCGATTAACATCAGGGTAAGTACTGATGTTAATCGGGTCTTGATTCGCTTGACGCTGCTG | 2.93 z-score
29 | CCGATTAACATCACAAACTCCCCTGATGTTAATCGGGTCTTGATTCGCTTGACGCTGCTG | 7.23 z-score
30 | CCGATTAACATCACCGTTTCCCCTGATGTTAATCGGGTCTTGATTCGCTTGACGCTGCTG | 9.86 z-score
31 | CCGATTAACATCAGGGGGTCCACTGATGTTAATCGGGTCTTGATTCGCTTGACGCTGCTG | 2.96 z-score
32 | CCGATTAACATCAGGGGTTTCTATGATGTTAATCGGGTCTTGATTCGCTTGACGCTGCTG | 4.67 z-score
33 | CCGATTAACATCAGGGGAAAACCTGATGTTAATCGGGTCTTGATTCGCTTGACGCTGCTG | 11.5 z-score
34 | CCGATTAACATCAGGGAAGTACCTGATGTTAATCGGGTCTTGATTCGCTTGACGCTGCTG | 8.68 z-score
35 | CCGATTAACATCAGATAATTCCCTGATGTTAATCGGGTCTTGATTCGCTTGACGCTGCTG | 6.02 z-score
36 | CCGATTAACATCAGGATTTCCCCTGATGTTAATCGGGTCTTGATTCGCTTGACGCTGCTG | 11.4 z-score
37 | CCGATTAACATCACAAAAACCCCTGATGTTAATCGGGTCTTGATTCGCTTGACGCTGCTG | 6.81 z-score
38 | CCGATTAACATCAGGGGAGTTTATGATGTTAATCGGGTCTTGATTCGCTTGACGCTGCTG | 7.68 z-score
39 | CCGATTAACATCAGGGGCCCCCCTGATGTTAATCGGGTCTTGATTCGCTTGACGCTGCTG | 2.88 z-score

biological target: T2, GST-Co-NF-kB (Capsaspora owczarzaki, UniProt F1ARL5 200-546); assay: as above; details: dsDNA, one strand shown
T2 sequence: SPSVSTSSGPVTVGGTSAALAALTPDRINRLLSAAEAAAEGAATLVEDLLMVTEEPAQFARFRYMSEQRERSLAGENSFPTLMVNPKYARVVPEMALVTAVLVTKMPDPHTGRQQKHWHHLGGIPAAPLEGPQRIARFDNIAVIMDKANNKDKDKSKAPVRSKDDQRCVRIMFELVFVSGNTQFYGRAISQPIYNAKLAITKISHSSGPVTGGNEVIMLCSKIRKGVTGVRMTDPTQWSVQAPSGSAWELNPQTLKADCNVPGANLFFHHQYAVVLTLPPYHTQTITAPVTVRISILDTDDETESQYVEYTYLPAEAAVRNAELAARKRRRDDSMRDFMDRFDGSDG

Row | Sequence | binding signal
40 | CCGATTAACATCAAGAAACCCCCTGATGTTAATCGGGTCTTGATTCGCTTGACGCTGCTG | 3.31 z-score
41 | CCGATTAACATCAAGGGGGAAAATGATGTTAATCGGGTCTTGATTCGCTTGACGCTGCTG | 9.03 z-score
42 | CCGATTAACATCAAGGTATTCCCTGATGTTAATCGGGTCTTGATTCGCTTGACGCTGCTG | 3.21 z-score
43 | CCGATTAACATCAGGGAAACCCCTGATGTTAATCGGGTCTTGATTCGCTTGACGCTGCTG | 5.51 z-score
44 | CCGATTAACATCAGCCCGGGAAATGATGTTAATCGGGTCTTGATTCGCTTGACGCTGCTG | 3.24 z-score
45 | CCGATTAACATCAAACTACCCCCTGATGTTAATCGGGTCTTGATTCGCTTGACGCTGCTG | 5.82 z-score
46 | CCGATTAACATCAAGGGGGTTTATGATGTTAATCGGGTCTTGATTCGCTTGACGCTGCTG | 2.54 z-score
47 | CCGATTAACATCAAAAATCCCCGTGATGTTAATCGGGTCTTGATTCGCTTGACGCTGCTG | 6.22 z-score
48 | CCGATTAACATCAGAAATATCCCTGATGTTAATCGGGTCTTGATTCGCTTGACGCTGCTG | 1.62 z-score
49 | CCGATTAACATCAACGGATTCCCTGATGTTAATCGGGTCTTGATTCGCTTGACGCTGCTG | 2.89 z-score
50 | CCGATTAACATCAGGGGGAATTATGATGTTAATCGGGTCTTGATTCGCTTGACGCTGCTG | 9.25 z-score
51 | CCGATTAACATCAGGGGAACTTATGATGTTAATCGGGTCTTGATTCGCTTGACGCTGCTG | 7.21 z-score
52 | CCGATTAACATCAGGCATCCCCATGATGTTAATCGGGTCTTGATTCGCTTGACGCTGCTG | 1.82 z-score
53 | CCGATTAACATCAGATATTCCCATGATGTTAATCGGGTCTTGATTCGCTTGACGCTGCTG | 2.8 z-score
54 | CCGATTAACATCAAACACCCCCTTGATGTTAATCGGGTCTTGATTCGCTTGACGCTGCTG | 3.04 z-score
55 | CCGATTAACATCAGGGAATTTTATGATGTTAATCGGGTCTTGATTCGCTTGACGCTGCTG | 4.82 z-score
56 | CCGATTAACATCAAAAAATCCCCTGATGTTAATCGGGTCTTGATTCGCTTGACGCTGCTG | 6.83 z-score
57 | CCGATTAACATCAGGACTCCCCATGATGTTAATCGGGTCTTGATTCGCTTGACGCTGCTG | 3.44 z-score
58 | CCGATTAACATCAAAATTCCCGCTGATGTTAATCGGGTCTTGATTCGCTTGACGCTGCTG | 5.23 z-score
59 | CCGATTAACATCAATTTCCCACCTGATGTTAATCGGGTCTTGATTCGCTTGACGCTGCTG | 2.84 z-score

Row | Sequence | binding signal
60 | CCGATTAACATCAAAATTCCCACTGATGTTAATCGGGTCTTGATTCGCTTGACGCTGCTG | 4.31 z-score
61 | CCGATTAACATCACTGAAATCCCTGATGTTAATCGGGTCTTGATTCGCTTGACGCTGCTG | 1.34 z-score
62 | CCGATTAACATCACAGTTTCCCCTGATGTTAATCGGGTCTTGATTCGCTTGACGCTGCTG | 7.74 z-score
63 | CCGATTAACATCAGGGGAATGTATGATGTTAATCGGGTCTTGATTCGCTTGACGCTGCTG | 6.26 z-score
64 | CCGATTAACATCAGGGGGATCCATGATGTTAATCGGGTCTTGATTCGCTTGACGCTGCTG | 4.25 z-score
65 | CCGATTAACATCAAGGGAATGCCTGATGTTAATCGGGTCTTGATTCGCTTGACGCTGCTG | 1.06 z-score
66 | CCGATTAACATCACAAATTCCCCTGATGTTAATCGGGTCTTGATTCGCTTGACGCTGCTG | 8.68 z-score
67 | CCGATTAACATCAGGGTAAGTACTGATGTTAATCGGGTCTTGATTCGCTTGACGCTGCTG | 1.85 z-score
68 | CCGATTAACATCACAAACTCCCCTGATGTTAATCGGGTCTTGATTCGCTTGACGCTGCTG | 4.83 z-score
69 | CCGATTAACATCACCGTTTCCCCTGATGTTAATCGGGTCTTGATTCGCTTGACGCTGCTG | 7.95 z-score
70 | CCGATTAACATCAGGGGGTCCACTGATGTTAATCGGGTCTTGATTCGCTTGACGCTGCTG | 1.99 z-score
71 | CCGATTAACATCAGGGGTTTCTATGATGTTAATCGGGTCTTGATTCGCTTGACGCTGCTG | 1.76 z-score
72 | CCGATTAACATCAGGGGAAAACCTGATGTTAATCGGGTCTTGATTCGCTTGACGCTGCTG | 7.99 z-score
73 | CCGATTAACATCAGGGAAGTACCTGATGTTAATCGGGTCTTGATTCGCTTGACGCTGCTG | 1.93 z-score
74 | CCGATTAACATCAGATAATTCCCTGATGTTAATCGGGTCTTGATTCGCTTGACGCTGCTG | 4.01 z-score
75 | CCGATTAACATCAGGATTTCCCCTGATGTTAATCGGGTCTTGATTCGCTTGACGCTGCTG | 7.55 z-score
76 | CCGATTAACATCACAAAAACCCCTGATGTTAATCGGGTCTTGATTCGCTTGACGCTGCTG | 2.92 z-score
77 | CCGATTAACATCAGGGGAGTTTATGATGTTAATCGGGTCTTGATTCGCTTGACGCTGCTG | 4.75 z-score
78 | CCGATTAACATCAGGGGCCCCCCTGATGTTAATCGGGTCTTGATTCGCTTGACGCTGCTG | 3.01 z-score
